Residue numbers refer to the chain shown, from its start. The full ranking holds about 5,800 sequences; the median of “enrichment r” is about 0.54, and the highest 2% start at about 16. Shown is part of a subset that was picked to be rich in the highest values.

The chains are these.
B1: chr6:75256125:75256201:-|CDS_3pUTR|ENSG00000112697|msi1_unk|FALSE|overlapping (ssRNA)
RNA: GGGAGUUCUACAGUCCGACGAUCUUUGGGGAUUGCUUACAUCGCUGUUGGAUCCAUCUCCUUCCUUCUGGGAGUUGUACUGCUAGUAAUUAAUCAUAAAUAUAGAAACAGUAGUAAUACAGCUGACAUUACCAUUUAAUUUUACAACAGAGGAUUGAGCAUCA
B2: chr6:75256125:75256201:-|CDS_3pUTR|ENSG00000112697|msi1_unk|total|mutant (ssRNA)
RNA: B1 RNA with U83C, A84C, U102C, A103C, U111C, A112C
B3: chr11:101473508:101473773:-|CDS|ENSG00000137672|control|control|control (ssRNA)
RNA: GGGAGUUCUACAGUCCGACGAUCUCCUCAAAUAAUAUCUGAAGGUCUUUAUGCAAUUGCUGUAGUUUUAAGUUUCUCUAGGAUAGCUUAUAUUUUACCAGCAAAUGAAAGCUUUGGACCUCUGCAGAUAUCACUUGGAAGAACCAACAGAGGAUUGAGCAUCA
B4: ENSG00000070961:be:win_6151|3pUTR|ENSG00000070961|bound_else_gene|NA|bound_elsewhere_windowed (ssRNA)
RNA: GGGAGUUCUACAGUCCGACGAUCCAAUCACUUUUUCUCUUUUAUCCUCUAACCAAAAAAUUGUUUAAUUUUGCAUCCCAAAUGUUUUUAAUCUUUGUAUAUUUUUUAAAAAUCCUUUUCUCCUCAUCAUUGCCUUUUUUGUGGCAACAGAGGAUUGAGCAUCA
B5: chr10:92030311:92030412:+|3pUTR|ENSG00000095564|unk|FALSE|unique (ssRNA)
RNA: GGGAGUUCUACAGUCCGACGAUCAUAUAAGAUUGAAACUGUAAAAUAUAUGCAACUGUGUGUUAUUUGUAGGAAAUGGUCACUAGAAAGAGCAAAAGAUUAUUCAGGUAUACAGGUUUUUUUUCAUUGUUUAGGAUUUUAACUCAACAGAGGAUUGAGCAUCA
B6: ENSG00000070961:be:win_6101|3pUTR|ENSG00000070961|bound_else_gene|NA|bound_elsewhere_windowed (ssRNA)
RNA: GGGAGUUCUACAGUCCGACGAUCUAAAGAUCUUGGAUCCCAUUAUAUAGUAUGUAUAGCUGAAAUCUGUAAUUCAAUCACUUUUUCUCUUUUAUCCUCUAACCAAAAAAUUGUUUAAUUUUGCAUCCCAAAUGUUUUUAAUCUCAACAGAGGAUUGAGCAUCA
B7: chr1:229632307:229632408:+|CDS|ENSG00000135763|unk|total|mutant (ssRNA)
RNA: GGGAGUUCUACAGUCCGACGAUCAUUUUAUAAGAAAAAGCUUGAACUGAAGGAAGAUAUUGUUGAAAGGCUUUGGAUCUAUACCGAUAACAUUUUACACCGCAGAAAAUUGCAGAAUCUCCUCAAGAAUGGAAAGACCAUUAACAACAGAGGAUUGAGCAUCA
B8: chr5:113019263:113019364:+|3pUTR|ENSG00000172795|msi1|FALSE|unique (ssRNA)
RNA: GGGAGUUCUACAGUCCGACGAUCCUCAACUGUGAAUGAAAUUUAGAAAGAUAAUUCUUCAGCAGUUGGUUGAUUAGAUGGGUUAGUGCUUUUGGAAUAUAUAACAGUAGACUUGUAUUCUUUAUGCACUAUACAUAUGAUACGCAACAGAGGAUUGAGCAUCA
B9: chr8:94436494:94436868:-|CDS|ENSG00000265817|control|control|control (ssRNA)
RNA: GGGAGUUCUACAGUCCGACGAUCAAUAGUAGAAAAGAAUAGAUGUUGGGAUAUCAUAGCAGUUAACUAUAAUGCAAUUGGAGUAGACCGCCCUCCUCGAACAGCACAGGGCCUACGCACCCUUUAUAAAAGGCUCAAAGAAUACAACAGAGGAUUGAGCAUCA
B10: chr10:113908677:113908778:+|3pUTR|ENSG00000196865|unk|total|mutant (ssRNA)
RNA: GGGAGUUCUACAGUCCGACGAUCAGCUAUGCUCCUUACUUACUUCUUUUAUUAUAAACAAAUUCCUUUGCUUUGGCUGAUACCCGCUGAGUCAUUGAUCAUCAUUGGUACCAUGAUAUUGUAAUCUAUGCUGCUAUUUGGCACCAACAGAGGAUUGAGCAUCA
B11: chr1:113764432:113764533:-|3pUTR|ENSG00000081019|msi1|FALSE|bound_elsewhere (ssRNA)
RNA: GGGAGUUCUACAGUCCGACGAUCAAAAUAUUCUGAAAUAGGUUAAAUCUUAUAUAAAUAUUACUUUGUGCAAUAUUGUUGUGUAGUUAAAUGCAUAUUAGCAAAGUAUAGAGGUCACUGUGUAAACCGAUAGAAAAGUAACCACAACAGAGGAUUGAGCAUCA
B12: chr1:113764432:113764533:-|3pUTR|ENSG00000081019|msi1|total|mutant (ssRNA)
RNA: B11 RNA with U38C, A39C, U83C, A84C, U98C, A99C, U108C, A109C, U130C, A131C
B13: ENSG00000070961:be:win_1201|CDS|ENSG00000070961|bound_else_gene|NA|bound_elsewhere_windowed (ssRNA)
RNA: GGGAGUUCUACAGUCCGACGAUCAAAAGACCAUGGCUUGCUGAGUGCACACCAAUUUAUAUACAAUACUUUGUGAAGUUCUUCAUUAUUGGAGUUACAGUUUUAGUGGUCGCAGUGCCAGAAGGUCUUCCACUUGCAGUCACGCAACAGAGGAUUGAGCAUCA
B14: chr5:150401636:150402250:-|three_prime_utr|ENSG00000019582|control|control|control (ssRNA)
RNA: GGGAGUUCUACAGUCCGACGAUCCUGCUGCCCAAUCUCCAUCUGUCAACAGGGGCGUGAGGUCCCAGGAAGUGGCCAAAAGCUAGACAGAUCCCCGUUCCUGACAUCACAGCAGCCUCCAACACAAGGCUCCAAGACCUAGGCCAACAGAGGAUUGAGCAUCA
B15: chr5:40972473:40972581:+|CDS|ENSG00000112936|unk|FALSE|unique (ssRNA)
RNA: GGGAGUUCUACAGUCCGACGAUCAAAACCUUUCUACACAGUUGGUGAGAAGGUGACUGUUUCCUGUUCAGGUGGCAUGUCCUUAGAAGGUCCUUCAGCAUUUCUCUGUGGCUCCAGCCUUAAGUGGAGUCCUGAGAUGAAGAACAACAGAGGAUUGAGCAUCA
B16: ENSG00000096070:stop:overlap|stop_codon|ENSG00000096070|stop_codon|NA|stop_codon (ssRNA)
RNA: GGGAGUUCUACAGUCCGACGAUCAGAAGGAUCCUGCACACAUCUUCGCAGAACCAGUCAACUUGAGUGAGGUUUUAUAUGUUUAGGUUCCAGAUUACCUGGAAUUCAUAUCCAAGCCAAUGGAUUUUUCUACUAUGAGGCGGACAACAGAGGAUUGAGCAUCA
B17: chr13:42886387:42888493:-|three_prime_utr|ENSG00000133106|control|control|control (ssRNA)
RNA: GGGAGUUCUACAGUCCGACGAUCCAUAUUUAAUCUCUACUGCCAGGGAAAUGCUACAUUAUUUUUCUAAUUGGAAGUAUAAUUAGAGUGAUGUUGGUAGGGUAGAAAAAGAGGGAGUCACUUGAUGCUUUCAGGUUAAUCAGACAACAGAGGAUUGAGCAUCA
B18: chr16:3436009:3436110:-|3pUTR|ENSG00000167981|unk|total|mutant (ssRNA)
RNA: GGGAGUUCUACAGUCCGACGAUCAUUAAAAUGAAGGCUCUUGCUAAAGUUAUUUUAAUUUUGUUUACGCCGUUUCUGACUUUCCGAAGGAGGAGAAUUUAUUUAUAUUUUGCCAGUUCUGCAGACAUAUCCCGGAAAGUAAAUCAACAGAGGAUUGAGCAUCA
B19: chr1:183143318:183143419:+|3pUTR|ENSG00000135862|msi1|total|mutant (ssRNA)
RNA: GGGAGUUCUACAGUCCGACGAUCACAUCCUGUGCCAAAGGUAUUGGUCAUUCCGAAUGUCGGCCGCCAUCCAUCAGUGCUUUCCGUUAUUAUGAGUGCCGGACACUGAGCCAUCCGUGGGUCAGGAUGCAAUUAUUUAUAAAACAACAGAGGAUUGAGCAUCA
B20: chr1:16124349:16124452:-|3pUTR|ENSG00000142627|msi1|FALSE|unique (ssRNA)
RNA: GGGAGUUCUACAGUCCGACGAUCUUUGUUUUGUUGGACAUUUUUUUCGAAUCUUAAUUUAUUAUUUUUUUUAUAUUUAUUGUUAGAAAAUGACUUAUUUCUGCUCUGGAAUAAAGUUGCAGAUGAUUCAAACCGAUCUUGGCUCAACAGAGGAUUGAGCAUCA
B21: chr1:183143318:183143419:+|3pUTR|ENSG00000135862|msi1|FALSE|unique (ssRNA)
RNA: B19 RNA with C52U, C53A, C63U, C64A, C83U, C84A, C98U, C99A
B22: chr15:67202635:67202736:-|3pUTR|ENSG00000103591|msi1|FALSE|unique (ssRNA)
RNA: GGGAGUUCUACAGUCCGACGAUCUGCCAAAAUUGCCCUUAUCAUGUUGGCUGCCUGACUUGUUUAUAGGGUCCCCUUAAUUUUAGUUUUUAGUAGGAGGUUAAGGAGAAAUCUUUUUUUUCCUCAGUAUAUUGUAAGAGAGUGCAACAGAGGAUUGAGCAUCA
B23: chr3:100749155:100750494:-|three_prime_utr|ENSG00000154175|control|control|control (ssRNA)
RNA: GGGAGUUCUACAGUCCGACGAUCUGCCGCAUUCAUUUAAAGCUAUUUUGUUUACUAUGUAUAAAAGUCUACAAUCUAAUUAAUAGCAAUACUAGAUGUUUAUUAUUAGAAAAGAUUGCUGAGAGUAUUUAUCAGGUUUUACAACAACAGAGGAUUGAGCAUCA
B24: chr3:46835109:46836203:-|three_prime_utr|ENSG00000160808|control|control|control (ssRNA)
RNA: GGGAGUUCUACAGUCCGACGAUCUGAAGGCACAAGCUGUUCCAGUAUAAUAAAGAAAAUAAUUAAAUUAAGAAAAGUUAUACUAGAAAUAAGAUAUAGGUAUGAUUAUUAUUAAUCAUUAGUUUGUAGUAUUACUUUGUUCUACAACAGAGGAUUGAGCAUCA
B25: chr15:67202635:67202736:-|3pUTR|ENSG00000103591|msi1|total|mutant (ssRNA)
RNA: B22 RNA with U66C, A67C, U83C, A84C, U90C, A91C, U93C, A94C
B26: chr6:1612588:1612689:+|3pUTR|ENSG00000054598|msi1|FALSE|unique (ssRNA)
RNA: GGGAGUUCUACAGUCCGACGAUCUUUAUUCAUGGACUUGUUUUAAAAUGUAAAUUGCAACAUAGUAAUUUAUUUUUAAUUUGUAGUUGGAUGUCGUGGACCAAACGCCAGAAAGUGUUCCCAAAACCUGACGUUAAAUUGCCUCAACAGAGGAUUGAGCAUCA
B27: ENSG00000070961:be:win_4051|3pUTR|ENSG00000070961|bound_else_gene|NA|bound_elsewhere_windowed (ssRNA)
RNA: GGGAGUUCUACAGUCCGACGAUCAUUUCUGCUGUUGGCUGUUAAUAAUUUGGAUUAUUUAUGUUUAUAAAUGAUACAGAUCUGUUUACAAGGUUUGUAGAUACUUUUUUUGUUCCUGUUCAUAGAUGGGAAGCUUCCUUAUAACAACAGAGGAUUGAGCAUCA
B28: chr16:3436009:3436110:-|3pUTR|ENSG00000167981|unk|FALSE|unique (ssRNA)
RNA: B18 RNA with C69U, C70A, C83U, C84A, C131U, C132A

The target of this assay is MSI1 full-length (mouse, UniProt Q61474 1-362). Nature of the assay: nsRBNS (natural sequence RNA bind-n-seq); RBNS binding buffer (assumed for nsRBNS): 25 mM Tris pH 7.5, 150 mM KCl, 3 mM MgCl2, 0.01% Triton X-100, 500 ug/ml BSA, 20 U/ml SUPERase-In, 4 C; UNK is unkempt and MSI1 is Musashi-1; names of the RNAs are library labels; protein concentration not given here; high values mean tight binding.
Sequence of MSI1 full-length (Q61474 whole entry): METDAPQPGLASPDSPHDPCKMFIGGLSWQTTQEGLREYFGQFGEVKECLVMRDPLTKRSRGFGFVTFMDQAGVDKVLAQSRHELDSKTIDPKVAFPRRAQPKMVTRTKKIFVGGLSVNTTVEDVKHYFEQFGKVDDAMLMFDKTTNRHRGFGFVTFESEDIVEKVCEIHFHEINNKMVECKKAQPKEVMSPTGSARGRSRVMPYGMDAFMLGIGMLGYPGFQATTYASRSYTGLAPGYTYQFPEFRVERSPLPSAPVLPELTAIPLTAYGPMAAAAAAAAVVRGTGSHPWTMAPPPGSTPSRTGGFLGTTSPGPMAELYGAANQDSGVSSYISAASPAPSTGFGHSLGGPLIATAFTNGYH
B1 gave a binding signal of 18.4 enrichment R.
B2 returned a binding signal of 0.387 enrichment R.
B3 had a binding signal of 1.39 enrichment R.
Then B4, with 3.25 enrichment R; and B5, with 6.54 enrichment R.
Turning to B6, the binding signal is 30 enrichment R.
Molecule B7 came in with a binding signal of 0.623 enrichment R.
For B8, the binding signal turned out to be 1.92 enrichment R.
For the molecule B9, the binding signal amounted to 28.2 enrichment R.
B10 came in with a binding signal of 3.24 enrichment R.
For B11, the binding signal turned out to be 51.3 enrichment R.
Consider B12, for which the binding signal came out at 0.583 enrichment R.
For the molecule B13, the binding signal was found to be 1.51 enrichment R.
Molecule B14 registered a binding signal of 0.462 enrichment R.
In the case of B15 it was 0.339 enrichment R; in that of B16, 0.383 enrichment R.
The molecule B17 had a binding signal of 0.46 enrichment R.
Then B18, with 0.68 enrichment R; and B19, with 0.319 enrichment R.
In the case of B20 it was 4.58 enrichment R; in that of B21, 34.2 enrichment R; in that of B22, 32.9 enrichment R.
For the molecule B23, the binding signal was found to be 4.63 enrichment R.
In the case of B24 it was 24.8 enrichment R; in that of B25, 0.438 enrichment R; in that of B26, 0.311 enrichment R.
In turn, B27 gave a binding signal of 1.02 enrichment R.
For B28, the binding signal worked out at 19.1 enrichment R.

For the origin of these results see article PMC12136788.
